Data as given in PubChem BioAssay (NCATS).
Several values for one entry are separate records, joined by “and”; a condition that tells them apart may be missing. Identical values can stand only once. Results filed as inconclusive are left out. Activity calls are given as the source filed them. Unless noted, calls follow the shape of the dose curve; as a rule, active = well fitted curve in either direction with a large enough effect (not every such curve was filed as active); inconclusive = small, poorly fitted or top-dose-only effect, or another doubt; inactive = flat fitted curve, though single readings scatter.

How the values were obtained:
[1] = AP1 Signaling Pathway (AID 357);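 also: ME-180 reporter cells stimulated with EGF at its EC50 level; % is scaled to controls: 0 for no effect and ±100 for the full control effect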
In short: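 A ratiometric CCF4 readout (405 nm excitation; 460 and 530 nm emission) quantified AP-1-driven beta-lactamase in ME-180 cells after 5 h with compound and EC50 EGF; AC50 values were derived for activators and inhibitors.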

[2] = target: Cytochrome P450 1A2 (Homo sapiens) (UniProt P05177); assay: p450-cyp1a2 (AID 410; calls by dose curve; also: potency is read from the fitted curve at half-maximal effect;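 as to activity change, negative = inhibition: -100% = full effect of reference inhibitor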)
In short: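 O-Demethylation of luciferin 6' methyl ether by human CYP1A2 is monitored as luciferase luminescence. Substrate sits at Km (100uM); enzyme is 20nM. Values are scaled to 57 uM furafylline as maximal inhibition.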

[3] = NFAT Signaling Pathway (AID 444); conditions: Jurkat NFAT-bla M1, carbachol, beta-lactamase ratio, 5 h;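 also: carbachol stimulus at about its EC50 of 1 µM final; % is scaled to controls: 0 for no effect and ±100 for the full control effect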
In short: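 Read-out: CCF4 FRET ratio (460 nm/530 nm) after 1 h RT dye loading, used for %activity and AC50 from titration series. Cells: Jurkat NFAT-β-lactamase/M1 line, treated with compound plus 1 uM carbachol for 5 h, 37 °C.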

[4] = Stat Signaling Pathway (AID 446);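 also: ME-180 cervical cancer cells given 40 pM IL-6 alongside compound; SIE-controlled beta-lactamase reporter measured as 460/530 nm FRET emission ratio; % is scaled to controls: 0 for no effect and ±100 for the full control effect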
In short: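 Compound effects on IL-6-induced STAT reporter activity were measured in ME-180 cells. After overnight culture, cells were co-treated with 40 pM IL-6 for 5 hrs before beta-lactamase substrate loading at room temperature.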

[5] = target: Glucocorticoid receptor (Homo sapiens) (UniProt P04150); assay: GR-GFP Redistribution (AID 450;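 active = compounds whose dose series gives a full or clear partial fitted curve of increased nuclear translocation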; also: potency is read from the fitted curve at half-maximal effect); conditions: U2OS GR-GFP nuclear translocation, laser cytometry, 2 h
[6] = target: Glucocorticoid receptor (Homo sapiens) (UniProt P04150); assay: GR-EFC Redistribution (AID 451; calls by dose curve; also: potency is read from the fitted curve at half-maximal effect); conditions: CHO-K1 GR-EFC translocation, beta-gal luminescence, 2 h
In short: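 Translocation of GR-ED fusion to nuclear EA restores b-gal, read by luminescence after 1 h room-temperature detection. Engineered CHO-K1 biosensor cells, 1,000/well, exposed 2 h at 37 C to titrations up to 46 uM final.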

[7] = target: Mitogen-activated protein kinase 10 (Mus musculus) (UniProt Q61831); assay: JNK3 AlphaScreen Assay (AID 530);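 also: kinase came from lysate of stimulated human HepG2 cells; signal reports phosphorylation of biotinylated GST-cJun 1-79 at Ser73 with 10 µM ATP; % is scaled to controls: 0 for no effect and ±100 for the full control effect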
In short: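 qHTS titrations with 15 min compound pre-incubation before adding ATP (10 uM final). Read-out: AlphaScreen of Ser73-phosphorylated biotin-GST-cJun using HepG2 lysate JNK3 activated by IL-1β and TNFα.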

[8] = target: 3',5'-cyclic-AMP phosphodiesterase 4B (Homo sapiens) (UniProt Q07343); assay: qHTS Assay for Inhibitors of PDE-IV (AID 607; active = well fitted activation curve with a large enough effect in the main read-out, with a control signal flat, not every such curve was filed as active; also: % of control where 0% means no effect)
In short: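 ACTOne HEK293 cells carry a modified cAMP-gated CNG channel and express endogenous PDE4; plated 1000 cells/well, compounds up to 22.9 uM final. Membrane-potential dye fluorescence (ex 535/em 590) was read; parental cells received 10 uM forskolin + 100 uM RO 20-1724.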

[9] = qHTS Assay for Lipid Storage Modulators (AID 1519; calls by dose curve); conditions: Drosophila S3 cells, BODIPY lipid droplet/cell ratio, laser cytometry, cells loaded with oleic acid
In short: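 Cells seeded at 5,000 per well were treated with compounds over a concentration series and loaded with oleic acid (400 uM, as added). Lipid droplet fluorescence (488 nm excitation, 500-530 nm channel) was read by laser-scanning cytometry and normalized to 20 uM Triacsin C.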

[10] = target: Ubiquitin carboxyl-terminal hydrolase 1 (Homo sapiens) (UniProt O94782); assay: Inhibitors of USP1/UAF1: Pilot qHTS (AID 504865; active = well fitted curve in the direction sought with a large enough effect; an effect the other way counts as inactive or inconclusive;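 also: rhodamine fluorescence freed from ubiquitin-rhodamine substrate followed over time; top concentration of the series differs between compounds; % is scaled to controls: 0 for no effect and ±100 for the full control effect; nearly all actives have a fitted effect of over 35% in size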)
In short: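 1nM USP1/UAF1 + cpd, 15 min RT; start w/ Ub-Rho 150nM final; kinetic FL 480/540 nm, 6 reads q60 s. Buffer 50mM HEPES pH 7.8, 0.5mM EDTA, 1mM TCEP, 0.01% Tween-20, 0.1 mg/ml BSA.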

[11] = target: ATP-dependent 6-phosphofructokinase (Trypanosoma brucei brucei) (UniProt O15648); assay: qHTS Assay to Find Inhibitors of T. brucei phosphofructokinase: hit validation (AID 492961; active = well fitted curve in the direction sought with a large enough effect; an effect the other way counts as inactive or inconclusive)
In short: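 In this biochemical qHTS validation, titrated compounds were tested against 1.25 nM PFK with 0.1 mM ATP and 0.5 mM F6P. Percent activity came from controls lacking or containing enzyme.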

[12] = target: Luciferin 4-monooxygenase (Photinus pyralis) (UniProt P08659); assay: Biochemical firefly luciferase enzyme assay for NPC (AID 624030; active = well fitted curve in the direction sought with a large enough effect; an effect the other way counts as inactive or inconclusive;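 also: purified P. pyralis luciferase at 10 nM with luciferin and ATP substrate; 0% = DMSO and -100% = full luciferase inhibition by PTC124 control; nearly all actives have a fitted effect of over 70% in size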)
In short: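 Direct inhibition of firefly luciferase enzyme (10 nM final, 50 mM Tris Acetate) assessed by luminescence within 5 minutes. Percent activity scaled between DMSO and PTC124 positive control, with concentration-effect curves classified by fit quality and response.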

[13] = S16 Schwann cell PMP22 intronic element firefly luciferase assay (AID 624032; active = well fitted curve in the direction sought with a large enough effect; an effect the other way counts as inactive or inconclusive;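 also: plate controls were DMSO for no effect and PTC124 positive control mean for full effect; nearly all actives have a fitted effect of over 30% in size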)
In short: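 Luciferase reporter of PMP22 intronic-element expression in stably transfected S16 rat Schwann cells, read by ONE-Glo luminescence after 24 h compound exposure at 37 C. Activity scaled between DMSO (0%) and positive-control PTC124; concentration-effect curves quality-classified.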

[14] = qHTS profiling for inhibitors of Plasmodium falciparum proliferation (AID 504749; active = well fitted curve in the direction sought with a large enough effect; an effect the other way counts as inactive or inconclusive; also: potency is read from the fitted curve at half-maximal effect;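 as to activity, negative = inhibition: 0% = DMSO vehicle and full inhibition = artemisinin control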; as to all read-outs here: nearly all actives have a fitted effect of over 60% in size); conditions: P. falciparum in erythrocytes, SYBR Green DNA, 72 h; for activity, negative = inhibition: at 28.7 µM (top of the series)
In short: (§1)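 SYBR Green fluorescence of parasite DNA, read after lysis and overnight dark incubation, measured growth over 72 h in erythrocyte culture at 0.3% parasitemia and 2.5% hematocrit. Data normalised to DMSO and 0.29 uM artemisinin, with plate-drift correction.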

C2A = assay: as above; conditions: P. falciparum in erythrocytes, SYBR Green DNA, 72 h; series mostly up to 28.7 µM
In short: as §1

CP192 = assay: as above; conditions: P. falciparum in erythrocytes, SYBR Green DNA, 72 h; series mostly up to 28.7 µM
In short: as §1

CP262 = assay: as above; conditions: P. falciparum in erythrocytes, SYBR Green DNA, 72 h; series mostly up to 28.7 µM
In short: as §1

FAB9 = assay: as above; conditions: P. falciparum in erythrocytes, SYBR Green DNA, 72 h; series mostly up to 28.7 µM
In short: as §1

[15] = target: Lysosomal acid glucosylceramidase (Homo sapiens) (UniProt P04062); assay: Glucocerebrosidase-p2 (AID 348; in the data active = potency below about 10 µM; also: potency is read from the fitted curve at half-maximal effect); conditions: purified GBA, blue fluorogenic substrate, 40 min
In short: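 Normal human glucocerebrosidase (0.2 nM) with blue fluorogenic substrate (80 uM final) in citrate/phosphate pH 5.9 with 10mM sodium taurocholate, 0.01% tween-20; 40 min RT, NaOH/glycine stop; fluorescence Ex 365/Em 440; AC50 from a titration from 0.6 nM upwards.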

[16] = target: Cytochrome P450 3A4 (Homo sapiens) (UniProt P08684); assay: qHTS Assay for Activators of Cytochrome P450 3A4 (AID 885; active = well fitted curve in the direction sought with a large enough effect; an effect the other way counts as inactive or inconclusive; also: nearly all actives have a fitted effect of over 65% in size)
In short: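 CYP3A4 activity: Luciferin-PPXE O-dealkylation, 25uM substrate, 200mM KPO4, RT throughout. Read-out is luciferase luminescence; higher values reflect activation.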

[17] = measured here: cell count channel max response
[18] = measured here: lipid channel max response

Sequence of Ubiquitin carboxyl-terminal hydrolase 1 (Homo sapiens) (O94782 whole entry, looked up): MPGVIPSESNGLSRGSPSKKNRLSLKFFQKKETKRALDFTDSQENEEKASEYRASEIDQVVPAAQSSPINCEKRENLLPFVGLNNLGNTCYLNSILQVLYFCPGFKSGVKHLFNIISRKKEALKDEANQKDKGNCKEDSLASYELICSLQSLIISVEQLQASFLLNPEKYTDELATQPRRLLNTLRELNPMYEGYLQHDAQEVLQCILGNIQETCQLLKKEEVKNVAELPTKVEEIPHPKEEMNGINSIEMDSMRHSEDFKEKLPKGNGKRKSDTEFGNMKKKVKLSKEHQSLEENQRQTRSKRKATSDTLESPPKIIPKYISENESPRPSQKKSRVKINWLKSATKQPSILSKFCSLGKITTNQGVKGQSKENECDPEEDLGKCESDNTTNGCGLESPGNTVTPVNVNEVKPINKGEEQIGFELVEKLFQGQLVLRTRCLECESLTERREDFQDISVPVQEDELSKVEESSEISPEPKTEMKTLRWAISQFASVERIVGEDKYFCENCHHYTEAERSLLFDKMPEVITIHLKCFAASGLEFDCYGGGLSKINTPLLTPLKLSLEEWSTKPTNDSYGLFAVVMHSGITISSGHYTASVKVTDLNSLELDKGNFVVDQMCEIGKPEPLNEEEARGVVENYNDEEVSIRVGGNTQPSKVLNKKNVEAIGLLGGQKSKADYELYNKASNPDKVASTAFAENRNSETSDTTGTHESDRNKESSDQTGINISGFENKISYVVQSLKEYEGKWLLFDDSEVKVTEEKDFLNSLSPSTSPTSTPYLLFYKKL
Sequence of Cytochrome P450 1A2 (Homo sapiens) (P05177 whole entry, looked up): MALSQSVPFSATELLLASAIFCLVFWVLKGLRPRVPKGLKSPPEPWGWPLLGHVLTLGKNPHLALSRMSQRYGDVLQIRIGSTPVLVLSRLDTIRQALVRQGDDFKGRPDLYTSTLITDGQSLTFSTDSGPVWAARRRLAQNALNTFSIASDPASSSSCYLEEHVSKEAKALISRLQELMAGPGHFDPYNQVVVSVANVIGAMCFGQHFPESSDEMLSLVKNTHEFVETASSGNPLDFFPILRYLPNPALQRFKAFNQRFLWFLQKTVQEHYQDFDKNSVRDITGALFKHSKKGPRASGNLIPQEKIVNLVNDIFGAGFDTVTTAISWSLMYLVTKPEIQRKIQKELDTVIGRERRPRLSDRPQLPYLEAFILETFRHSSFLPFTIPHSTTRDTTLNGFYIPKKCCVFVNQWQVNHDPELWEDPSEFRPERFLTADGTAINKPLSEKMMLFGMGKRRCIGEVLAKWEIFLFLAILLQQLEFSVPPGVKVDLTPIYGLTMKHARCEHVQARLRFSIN
Sequence of 3',5'-cyclic-AMP phosphodiesterase 4B (Homo sapiens) (Q07343 whole entry, looked up): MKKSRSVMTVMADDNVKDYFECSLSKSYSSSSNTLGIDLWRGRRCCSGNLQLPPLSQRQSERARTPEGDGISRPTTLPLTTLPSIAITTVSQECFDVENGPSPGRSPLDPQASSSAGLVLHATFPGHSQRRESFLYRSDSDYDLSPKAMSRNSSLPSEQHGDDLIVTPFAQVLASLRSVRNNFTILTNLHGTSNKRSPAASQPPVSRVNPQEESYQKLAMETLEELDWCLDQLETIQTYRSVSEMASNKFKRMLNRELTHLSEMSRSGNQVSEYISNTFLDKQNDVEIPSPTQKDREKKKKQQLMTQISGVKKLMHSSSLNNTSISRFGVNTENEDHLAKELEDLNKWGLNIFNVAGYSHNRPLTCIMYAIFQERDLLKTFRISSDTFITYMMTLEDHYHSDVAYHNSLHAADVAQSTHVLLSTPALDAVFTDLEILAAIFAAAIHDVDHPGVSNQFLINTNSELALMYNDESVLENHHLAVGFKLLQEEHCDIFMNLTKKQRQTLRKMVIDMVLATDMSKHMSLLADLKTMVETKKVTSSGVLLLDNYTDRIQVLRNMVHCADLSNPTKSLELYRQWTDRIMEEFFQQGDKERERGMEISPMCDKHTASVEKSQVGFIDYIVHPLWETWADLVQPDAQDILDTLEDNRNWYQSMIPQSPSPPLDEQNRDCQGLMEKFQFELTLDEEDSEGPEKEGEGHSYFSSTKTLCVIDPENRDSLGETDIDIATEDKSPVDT
Sequence of Glucocorticoid receptor (Homo sapiens) (P04150 whole entry, looked up, the tested form may be a part): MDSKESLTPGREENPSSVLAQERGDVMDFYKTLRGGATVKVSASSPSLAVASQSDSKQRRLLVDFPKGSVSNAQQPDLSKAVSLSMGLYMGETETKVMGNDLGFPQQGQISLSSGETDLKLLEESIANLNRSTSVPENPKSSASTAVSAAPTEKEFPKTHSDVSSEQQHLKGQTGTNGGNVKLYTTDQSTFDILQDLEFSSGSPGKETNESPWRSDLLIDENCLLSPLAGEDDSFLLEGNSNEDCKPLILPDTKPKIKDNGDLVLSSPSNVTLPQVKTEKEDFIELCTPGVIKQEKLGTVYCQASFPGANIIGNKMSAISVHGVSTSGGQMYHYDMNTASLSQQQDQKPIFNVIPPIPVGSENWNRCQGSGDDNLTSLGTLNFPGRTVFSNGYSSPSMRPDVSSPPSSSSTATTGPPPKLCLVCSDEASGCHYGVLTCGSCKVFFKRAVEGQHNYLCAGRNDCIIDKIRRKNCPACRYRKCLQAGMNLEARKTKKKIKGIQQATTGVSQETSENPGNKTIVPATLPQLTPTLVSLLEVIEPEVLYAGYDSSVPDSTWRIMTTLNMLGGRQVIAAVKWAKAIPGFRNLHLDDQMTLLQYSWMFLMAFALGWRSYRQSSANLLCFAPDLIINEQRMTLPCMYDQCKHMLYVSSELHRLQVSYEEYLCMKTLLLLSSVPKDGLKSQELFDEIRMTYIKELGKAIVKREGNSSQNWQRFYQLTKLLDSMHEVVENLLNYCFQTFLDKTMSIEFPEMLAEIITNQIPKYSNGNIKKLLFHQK
Sequence of Lysosomal acid glucosylceramidase (Homo sapiens) (P04062 whole entry, looked up): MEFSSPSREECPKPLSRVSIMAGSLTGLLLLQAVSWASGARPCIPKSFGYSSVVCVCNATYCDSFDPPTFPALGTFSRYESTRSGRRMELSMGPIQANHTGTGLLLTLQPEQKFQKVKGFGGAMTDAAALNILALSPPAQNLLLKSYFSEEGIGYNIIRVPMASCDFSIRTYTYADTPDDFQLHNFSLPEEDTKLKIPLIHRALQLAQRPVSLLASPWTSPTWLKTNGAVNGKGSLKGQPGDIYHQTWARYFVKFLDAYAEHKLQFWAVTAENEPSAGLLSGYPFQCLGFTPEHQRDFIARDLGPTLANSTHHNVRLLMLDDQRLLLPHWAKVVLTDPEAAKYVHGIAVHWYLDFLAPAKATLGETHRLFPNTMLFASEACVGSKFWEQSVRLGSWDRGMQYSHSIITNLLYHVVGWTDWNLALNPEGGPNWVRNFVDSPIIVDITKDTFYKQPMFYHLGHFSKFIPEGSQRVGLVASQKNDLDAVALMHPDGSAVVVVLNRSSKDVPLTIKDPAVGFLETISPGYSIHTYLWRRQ
Sequence of ATP-dependent 6-phosphofructokinase (Trypanosoma brucei brucei) (O15648 whole entry, looked up): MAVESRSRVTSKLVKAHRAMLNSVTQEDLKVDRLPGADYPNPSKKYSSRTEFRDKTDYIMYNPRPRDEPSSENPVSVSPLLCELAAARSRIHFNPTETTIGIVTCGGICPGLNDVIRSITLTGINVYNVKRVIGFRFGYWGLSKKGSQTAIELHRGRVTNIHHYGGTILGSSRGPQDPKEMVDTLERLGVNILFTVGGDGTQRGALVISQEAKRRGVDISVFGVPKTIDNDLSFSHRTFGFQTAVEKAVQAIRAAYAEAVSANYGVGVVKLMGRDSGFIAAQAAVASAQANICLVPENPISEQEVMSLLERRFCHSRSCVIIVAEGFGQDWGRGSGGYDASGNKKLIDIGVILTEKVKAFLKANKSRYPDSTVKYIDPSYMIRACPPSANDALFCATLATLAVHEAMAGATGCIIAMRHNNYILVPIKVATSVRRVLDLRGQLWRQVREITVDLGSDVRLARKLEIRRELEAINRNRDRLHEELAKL
Sequence of Luciferin 4-monooxygenase (Photinus pyralis) (P08659 whole entry, looked up): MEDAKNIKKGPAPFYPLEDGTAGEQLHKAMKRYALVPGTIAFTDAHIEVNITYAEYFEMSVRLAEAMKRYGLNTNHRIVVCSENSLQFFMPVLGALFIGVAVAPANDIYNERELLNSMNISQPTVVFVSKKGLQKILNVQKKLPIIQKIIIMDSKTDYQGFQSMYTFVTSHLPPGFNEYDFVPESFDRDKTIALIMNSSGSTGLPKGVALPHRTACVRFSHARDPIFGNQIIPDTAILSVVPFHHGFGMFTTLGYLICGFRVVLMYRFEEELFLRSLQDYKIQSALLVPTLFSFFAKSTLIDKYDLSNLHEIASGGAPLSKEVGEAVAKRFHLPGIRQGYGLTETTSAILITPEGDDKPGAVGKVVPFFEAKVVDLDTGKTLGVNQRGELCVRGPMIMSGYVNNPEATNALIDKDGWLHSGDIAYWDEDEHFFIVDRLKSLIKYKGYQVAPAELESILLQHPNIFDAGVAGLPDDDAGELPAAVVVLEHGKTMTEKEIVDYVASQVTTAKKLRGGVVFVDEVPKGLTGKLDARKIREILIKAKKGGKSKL
Sequence of Cytochrome P450 3A4 (Homo sapiens) (P08684 whole entry, looked up): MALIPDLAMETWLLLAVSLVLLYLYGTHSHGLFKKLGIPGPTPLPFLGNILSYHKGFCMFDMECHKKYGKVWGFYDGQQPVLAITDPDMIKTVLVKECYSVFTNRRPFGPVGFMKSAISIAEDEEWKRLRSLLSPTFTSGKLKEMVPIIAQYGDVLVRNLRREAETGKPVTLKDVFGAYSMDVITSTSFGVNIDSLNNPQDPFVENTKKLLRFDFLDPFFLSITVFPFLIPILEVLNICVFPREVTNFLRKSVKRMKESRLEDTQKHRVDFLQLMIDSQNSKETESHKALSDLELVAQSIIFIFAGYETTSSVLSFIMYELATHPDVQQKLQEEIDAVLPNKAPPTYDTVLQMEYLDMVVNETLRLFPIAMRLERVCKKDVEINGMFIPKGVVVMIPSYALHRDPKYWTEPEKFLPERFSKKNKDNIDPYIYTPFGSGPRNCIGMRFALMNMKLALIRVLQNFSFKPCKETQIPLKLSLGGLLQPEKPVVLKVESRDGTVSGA

CCN1C[C@]2(COC)CC[C@H](O)[C@@]34[C@@H]5C[C@H]6[C@@H](OC)[C@H]5[C@](O)(C[C@@H]6OC)[C@@](O)([C@@H](OC)[C@H]23)[C@@H]14
-9.81%: max response [9, 18]
inactive: outcome [1] | Potency [2] | activity change, negative = inhibition ([3]; at 17.2 µM (top of the series)) 2.57% | outcome [4] | Potency [5] > 20.6 µM | Potency [6] > 20.6 µM | outcome [7] | Potency [8] | activity change, negative = inhibition ([9]; at 25.7 µM (top of the series)) 0.923% | Potency [10]
-10.9%: max response [9, 17]

NC[C@H](O)c1ccc(O)cc1
3.81%: max response [9, 18]
inactive: outcome [1] | Potency [2] | activity change, negative = inhibition ([3]; at 17.2 µM (top of the series)) 6.46% | activity change, negative = inhibition ([3]; at 38 µM (top of the series)) 10.8% | outcome [4] | outcome [7] | Potency [8] | activity change, negative = inhibition ([9]; at 25.7 µM (top of the series)) -0.0033% | Potency [10]
1.62%: max response [9, 17]

C#CCN(C)[C@@H](C)Cc1ccccc1
-0.249%: max response [9, 18]
2.02%: max response [9, 17]
active: Potency [2] 25.1 µM and 10 µM
inactive: outcome [1] | activity change, negative = inhibition ([3]; at 17.2 µM (top of the series)) -14.3% | activity change, negative = inhibition ([3]; at 38 µM (top of the series)) -2.85% | outcome [4] | Potency [5] > 46 µM and > 20.6 µM | Potency [6] > 46 µM and > 20.6 µM | outcome [7] | Potency [8] | activity change, negative = inhibition ([9]; at 25.7 µM (top of the series)) -2.3% | Potency [11] | Potency [12] | Potency [13] | activity, negative = inhibition ([14]; parasite line A) -9.65% | activity, negative = inhibition ([14]; parasite line B) 13.3% | Potency (C2A) | Potency (CP192) | Potency (CP262) | Potency (FAB9)

c1ccc(N2CCC3(CCNCC3)CC2)cc1
inactive: Potency [15] > 11.4 µM | outcome [1] | Potency [2] | activity change, negative = inhibition ([3]; at 7.69 µM (top of the series)) -12.2% | outcome [4] | Potency [6] > 46 µM | Potency [8] | activity change, negative = inhibition ([9]; at 57.5 µM (top of the series)) -3.07%
-8.78%: max response [9, 18]
-7.04%: max response [9, 17]

N#Cc1ccc(CN2CC[C@@]3(CCCNC3)C2)cc1
21.9%: max response [9, 18]
16.6%: max response [9, 17]
inactive: Potency [15] > 11.4 µM | outcome [1] | activity change, negative = inhibition ([3]; at 7.69 µM (top of the series)) -7.45% | outcome [4] | Potency [6] > 46 µM | outcome [7] | Potency [8] | Potency [16] | activity change, negative = inhibition ([9]; at 57.5 µM (top of the series)) 2.19%

COc1ccc2c(c1OC)CN1CCc3cc4c(cc3[C@H]1C2)OCO4
-16.8%: max response [9, 17]
active: Potency [2] 1.58 µM | Potency ([14]; parasite line A) 2 µM | Potency (C2A) 2.24 µM | Potency (CP192) 2.03 µM | Potency (CP262) 1.61 µM | Potency (FAB9) 3.16 µM
-19%: max response [9, 18]
inactive: outcome [1] | activity change, negative = inhibition ([3]; at 17.2 µM (top of the series)) -25.2% | outcome [4] | Potency [5] > 20.6 µM | Potency [6] > 20.6 µM | activity change, negative = inhibition ([9]; at 25.7 µM (top of the series)) -2.73% | Potency [11] | Potency [10] | Potency [12] | Potency [13]

CCC[C@@](C)(COC(N)=O)COC(=O)NC(C)C
inactive: outcome [1] | Potency [2] | activity change, negative = inhibition ([3]; at 17.2 µM (top of the series)) -5.77% | activity change, negative = inhibition ([3]; at 38 µM (top of the series)) -2.28% | outcome [4] | outcome [7] | Potency [8] | activity change, negative = inhibition ([9]; at 25.7 µM (top of the series)) -3.74%
7.74%: max response [9, 18]
10.2%: max response [9, 17]
